# Test results taken from PubChem BioAssay (NCI).
# This is part of a sample that, as a whole, favours compounds with a hit. Of some 79,000 tested, about 15% had one in any assay. A number with no mark means an inactive call. Calls of active or inactive are those of the source. Cut-off read from the data, not from the text of the source: active = growth inhibition above about 70%; inactive = the rest.
# Tests used:
# [1] = NCI Yeast Anticancer Drug Screen. Data for the rad52 strain (AID 147);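 note: 0% = growth of vehicle-treated control cultures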; conditions: S. cerevisiae rad52 mutant growth inhibition, stronger effect = higher value
# In short: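 The repair-mutant yeast strain was incubated with compounds, then growth was read and inhibition derived relative to vehicle.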
# [2] = NCI Yeast Anticancer Drug Screen. Data for the rad50EPP+ strain (AID 151);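 note: 0% = growth of vehicle-treated control cultures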; conditions: S. cerevisiae rad50 mutant strain, stronger effect = higher value
# In short: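 Vehicle-normalised growth inhibition; rad50EPP+ yeast strain, altered in DNA damage repair, compound-treated.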
# [3] = NCI Yeast Anticancer Drug Screen. Data for the mgt1 strain (AID 153); conditions: S. cerevisiae mgt1 mutant growth inhibition, stronger effect = higher value
# In short: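 Vehicle-normalized growth inhibition is determined in mgt1 yeast, a strain selected for a defined alteration in DNA repair or cell cycle control.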
# [4] = NCI Yeast Anticancer Drug Screen. Data for the rad50 strain (AID 155);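 note: 0% = growth of vehicle-only cultures of the same strain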; conditions: S. cerevisiae rad50 strain growth inhibition, stronger effect = higher value
# In short: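 Compounds were tested on a yeast strain with an engineered DNA damage repair alteration; the reported value is growth inhibition normalised to vehicle treatment.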
# [5] = NCI Yeast Anticancer Drug Screen. Data for the mec2-1 strain (AID 157); conditions: S. cerevisiae mec2-1 strain, stronger effect = higher value
# In short: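 Mutant yeast (mec2-1) grown with compound; growth inhibition relative to vehicle control reported.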
# [6] = NCI Yeast Anticancer Drug Screen. Data for the rad14 strain (AID 159);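 note: 0% = growth of vehicle-treated control cultures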; conditions: S. cerevisiae rad14 strain growth inhibition, stronger effect = higher value
# In short: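 Compound-treated yeast with a defined DNA-repair lesion; growth inhibition normalised to vehicle-treated cultures.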
# [7] = NCI Yeast Anticancer Drug Screen. Data for the sgs1 mgt1 strain (AID 161);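 note: 0% = growth of cultures given vehicle only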; conditions: S. cerevisiae sgs1 mgt1 strain, stronger effect = higher value
# In short: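 Growth of a repair-deficient yeast mutant was monitored after compound treatment and expressed as inhibition relative to vehicle-treated cultures.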
# [8] = NCI Yeast Anticancer Drug Screen. Data for the CLN2oe strain (AID 163);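 note: 0% = growth of vehicle-only control cultures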; conditions: S. cerevisiae CLN2oe strain, stronger effect = higher value
# In short: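 Compounds are applied to yeast harbouring a defined cell-cycle control change; reduced growth compared with vehicle-treated controls gives the value.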
# [9] = NCI Yeast Anticancer Drug Screen. Data for the cln2 rad14 strain (AID 165);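 note: 0% = growth equal to vehicle treated cultures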; conditions: S. cerevisiae cln2 rad14 strain, stronger effect = higher value
# In short: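 Readout is yeast growth inhibition versus vehicle-treated controls, using a strain with cln2 and rad14 alterations exposed to compound.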
# [10] = NCI Yeast Anticancer Drug Screen. Data for the bub3 strain (AID 167); conditions: S. cerevisiae bub3 mutant strain, stronger effect = higher value
# In short: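 Growth of a checkpoint-deficient yeast mutant is measured after compound exposure. Values represent inhibition relative to vehicle.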
# [11] = NCI Yeast Anticancer Drug Screen. Data for the wt2 strain (AID 169);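 note: 0% = growth of vehicle-treated yeast cultures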; conditions: S. cerevisiae wt2 strain growth inhibition, stronger effect = higher value
# In short: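 Against vehicle-treated controls, the growth of yeast exposed to each compound was compared, and the inhibition was recorded.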
# [12] = NCI Yeast Anticancer Drug Screen. Data for the mlh1 strain (AID 171);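 note: 0% = growth of vehicle-treated control cultures of the same strain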; conditions: S. cerevisiae mlh1 strain growth inhibition, stronger effect = higher value
# In short: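 Measured: yeast growth. Reference: vehicle-treated controls. Organism: strain with a defined alteration affecting DNA damage repair or cell cycle control, treated with compound.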
# [13] = NCI Yeast Anticancer Drug Screen. Data for the sgs1 strain (AID 173);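 note: 0% = growth of vehicle-only control cultures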; conditions: S. cerevisiae sgs1 mutant, stronger effect = higher value
# In short: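 Each compound was added to cultures of the altered yeast strain. Growth was recorded, and inhibition was derived by comparison with vehicle controls.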
# [14] = NCI Yeast Anticancer Drug Screen. Data for the mlh1 rad18 strain (AID 175); conditions: S. cerevisiae mlh1 rad18 strain growth inhibition, stronger effect = higher value
# In short: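 Genetically defined yeast (DNA repair-deficient) exposed to compounds; growth inhibition determined relative to vehicle.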
# [15] = NCI Yeast Anticancer Drug Screen. Data for the rad18 strain (AID 177); conditions: S. cerevisiae rad18 mutant growth inhibition, stronger effect = higher value
# In short: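 Vehicle-treated cultures served as the baseline for scoring compound-induced growth inhibition in DNA-repair-mutant yeast.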
# [16] = at 5.0 µM (retest, dose inferred, filed as 0.5)
# [17] = at 50.0 µM (retest, dose inferred, filed as 5.0)
compound,measurement,setting,value
CCCCC(CC)C(=O)[O][Sn]([CH2]CCC)([CH2]CCC)[O]C(=O)C(CC)CCCC (stereo not drawn),growth inhibition,[1]; at 1.2 µM,6%
same,growth inhibition,[1]; at 3.7 µM,11%
same,growth inhibition,[1]; at 11.0 µM,47%
same,growth inhibition,[1]; at 33.0 µM,92% (active)
same,growth inhibition,[1]; at 100.0 µM,98% (active)
same,growth inhibition,[2]; at 1.2 µM,18%
same,growth inhibition,[2]; at 3.7 µM,6%
same,growth inhibition,[2]; at 11.0 µM,8%
same,growth inhibition,[2]; at 33.0 µM,12%
same,growth inhibition,[2]; at 100.0 µM,29%
same,growth inhibition,[3]; at 1.2 µM,-11%
same,growth inhibition,[3]; at 3.7 µM,9%
same,growth inhibition,[3]; at 11.0 µM,60%
same,growth inhibition,[3]; at 33.0 µM,95% (active)
same,growth inhibition,[3]; at 100.0 µM,98% (active)
same,growth inhibition,[4]; at 1.2 µM,14%
same,growth inhibition,[4]; at 3.7 µM,11%
same,growth inhibition,[4]; [16],50%
same,growth inhibition,[4]; at 11.0 µM,51%
same,growth inhibition,[4]; at 33.0 µM,92% (active)
same,growth inhibition,[4]; [17],98% (active)
same,growth inhibition,[4]; at 50.0 µM,86.4% (active)
same,growth inhibition,[4]; at 100.0 µM,97% (active)
same,growth inhibition,[5]; at 1.2 µM,-11%
same,growth inhibition,[5]; at 3.7 µM,14%
same,growth inhibition,[5]; [16],72% (active)
same,growth inhibition,[5]; at 11.0 µM,56%
same,growth inhibition,[5]; at 33.0 µM,94% (active)
same,growth inhibition,[5]; [17],69%
same,growth inhibition,[5]; at 50.0 µM,87.7% (active)
same,growth inhibition,[5]; at 100.0 µM,98% (active)
same,growth inhibition,[6]; at 1.2 µM,-8%
same,growth inhibition,[6]; at 3.7 µM,3%
same,growth inhibition,[6]; at 11.0 µM,47%
same,growth inhibition,[6]; at 33.0 µM,90% (active)
same,growth inhibition,[6]; at 100.0 µM,97% (active)
same,growth inhibition,[7]; [16],2%
same,growth inhibition,[7]; [17],95% (active)
same,growth inhibition,[7]; at 50.0 µM,89.4% (active)
same,growth inhibition,[8]; at 1.2 µM,-21%
same,growth inhibition,[8]; at 3.7 µM,5%
same,growth inhibition,[8]; at 11.0 µM,37%
same,growth inhibition,[8]; at 33.0 µM,92% (active)
same,growth inhibition,[8]; at 100.0 µM,98% (active)
same,growth inhibition,[9]; [16],59%
same,growth inhibition,[9]; [17],97% (active)
same,growth inhibition,[9]; at 50.0 µM,86.2% (active)
same,growth inhibition,[10]; at 1.2 µM,6%
same,growth inhibition,[10]; at 3.7 µM,18%
same,growth inhibition,[10]; [16],44%
same,growth inhibition,[10]; at 11.0 µM,68%
same,growth inhibition,[10]; at 33.0 µM,95% (active)
same,growth inhibition,[10]; [17],93% (active)
same,growth inhibition,[10]; at 50.0 µM,89.8% (active)
same,growth inhibition,[10]; at 100.0 µM,98% (active)
same,growth inhibition,[11]; at 1.2 µM,-27%
same,growth inhibition,[11]; at 3.7 µM,-10%
same,growth inhibition,[11]; at 11.0 µM,49%
same,growth inhibition,[11]; at 33.0 µM,90% (active)
same,growth inhibition,[11]; at 100.0 µM,98% (active)
same,growth inhibition,[12]; at 1.2 µM,-38%
same,growth inhibition,[12]; at 3.7 µM,-21%
same,growth inhibition,[12]; at 11.0 µM,33%
same,growth inhibition,[12]; at 33.0 µM,88% (active)
same,growth inhibition,[12]; at 100.0 µM,97% (active)
same,growth inhibition,[13]; at 1.2 µM,2%
same,growth inhibition,[13]; at 3.7 µM,-5%
same,growth inhibition,[13]; at 11.0 µM,37%
same,growth inhibition,[13]; at 33.0 µM,89% (active)
same,growth inhibition,[13]; at 100.0 µM,97% (active)
same,growth inhibition,[14]; [16],58%
same,growth inhibition,[14]; [17],98% (active)
same,growth inhibition,[14]; at 50.0 µM,88.8% (active)
same,growth inhibition,[15]; at 1.2 µM,-2%
same,growth inhibition,[15]; at 3.7 µM,0%
same,growth inhibition,[15]; at 11.0 µM,46%
same,growth inhibition,[15]; at 33.0 µM,91% (active)
same,growth inhibition,[15]; at 100.0 µM,97% (active)
